# Compound activity from PubChem BioAssay.
# TrxR1 substrate – qHTS Assay for Substrates of Mammalian Selenoprotein Thioredoxin Reductase 1 (TrxR1): qHTS | 390,000 tested, 0.01% active | Thioredoxin reductase 1, cytoplasmic (Rattus norvegicus), O89049 | Potency, µM (titrated, usually from 114 µM), inactives show at the highest dose activity change, negative = substrate turnover | AID 588456, 2011 | purified TrxR1 substrate turnover, NADPH consumption readout; further: potency means the concentration at half of the fitted maximal effect; on the % scale 0 is the no-effect control and ±100 the full control effect; nearly all actives have a fitted effect of over 50% in size
#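 Rat TrxR1, dispensed at 90 nM, was prereduced with 400 uM NADPH (final) for 5 min at ~22 deg C, then incubated with compound 15 min before 400 uM selenite. A first-read NADPH fluorescence drop versus no-compound background flagged substrates.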
# ClpP mod – qHTS Assay for Activators of ClpP. purified B. subtilis ClpP, FRET peptide cleavage, 20 min. Potency, µM (highest dose often 57.5 µM), inactives show at the top dose activity change, negative = active. 340,000 tested, 1.9% active. AID 651965, 2013; active means well fitted falling curve with a large enough effect; inconclusive means small, poorly fitted or top-dose-only effect; inactive means no such curve, though single readings can be large or run the other way; further: potency means the concentration at half of the fitted maximal effect; the source files actives as falling curves though it sought activators and does not explain the sign; nearly all actives have a fitted effect of over 65% in size
# Target sequence (P80244 whole entry, looked up): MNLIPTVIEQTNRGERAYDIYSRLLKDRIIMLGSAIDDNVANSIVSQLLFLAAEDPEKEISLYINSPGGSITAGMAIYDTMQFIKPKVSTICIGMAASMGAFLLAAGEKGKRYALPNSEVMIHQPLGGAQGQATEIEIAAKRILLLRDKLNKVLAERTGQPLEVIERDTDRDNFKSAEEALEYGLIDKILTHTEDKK
#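 FRET quenching reversal measured ClpP activation: 10 microg/mL B. subtilis ClpP at pH 8 with the FRET-FV decapeptide, read at 430 nm after 320 nm excitation. The 20-min minus 0-min signal was scaled between DMSO/no-enzyme wells and ADEP (5.8 microM final).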
# miR-21 reporter – qHTS Assay for Modulators of miRNAs and/orActivators of miR-21. HeLa miR-21 FLuc reporter, luciferase, 48 h. Potency, µM (series often up to 38.3 µM), for inactives: at the highest dose activity change, positive = activation, usual class: activators. 340,000 tested, under 10 active;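 further: % of control where 0% means no effect; miR-21 action dims this reporter so a rising signal means less miR-21 action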
#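 Compounds were titrated across several concentrations (up to approximately 40 uM) and incubated 48 hours with HeLa miR-21-FLuc reporter cells (miR-21 target sequence downstream of FLuc, endogenous miR-21). Readout was firefly luciferase luminescence after lytic detection reagent.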
# Apoferritin bind – qHTS Assay for Identification of Novel General Anesthetics. Ferritin light chain (Equus caballus), P02791. apoferritin/1-aminoanthracene competitive binding, fluorescence. Potency, µM (highest dose often 77.5 µM), for the others: at the highest dose activity change, negative = displacement, hits mostly inhibitors. 350,000 tested, 0.074% active. AID 485281, 2010; further: potency means the concentration at half of the fitted maximal effect; on the % scale 0 is the no-effect control and ±100 the full control effect; nearly all actives have a fitted effect of over 20% in size
# Target sequence (P02791 2-175 limits assumed): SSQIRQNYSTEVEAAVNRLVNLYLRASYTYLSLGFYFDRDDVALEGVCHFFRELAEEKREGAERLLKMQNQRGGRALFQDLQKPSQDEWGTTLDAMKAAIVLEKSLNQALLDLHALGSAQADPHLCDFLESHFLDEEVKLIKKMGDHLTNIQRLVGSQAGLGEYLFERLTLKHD
#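 Steps: apoferritin (10 uM) was premixed with half-saturated 1-AMA in PBS, compounds were pin-transferred, plates stood 10 min at room temperature, fluorescence was read at 380/535 nm, and curves were fitted with a Hill equation.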
# rTrxR1 inhibitor – qHTS Assay for Inhibitors of Mammalian Selenoprotein Thioredoxin Reductase 1 (TrxR1): qHTS | Thioredoxin reductase 1, cytoplasmic (Rattus norvegicus), O89049 | recombinant rTrxR1, NADPH fluorescence consumption, selenite substrate | Potency, µM (series often up to 114 µM), inactives show top-dose activity change, negative = inhibition, hits mostly inhibitors | 390,000 tested, 1% active; further: potency means the concentration at half of the fitted maximal effect; on the % scale 0 is the no-effect control and ±100 the full control effect; nearly all actives have a fitted effect of over 65% in size
#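 Rat TrxR1 (90 nM in the dispensed reagent) was pre-reduced with 400 uM NADPH for 5 min at room temperature, then incubated with compound for 15 min. After 400 uM selenite was added, NADPH fluorescence (Ex 340/Em 450 nm) was followed for 8 min.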
# HepG2 tox – Cell Viability Secondary Assay for Inhibitors of the Interaction of Thyroid Hormone Receptor and Steroid Receptor Coregulator 2; shares compounds with rTrxR1 inhibitor; 40 tested, 50% active; AID 2447, 2010; Potency, µM; HepG2 viability, ATP luminescence (CellTiter-Glo), 72 h; calls by dose curve
# * = called active by the depositor; i = inactive; ? = inconclusive; . = no result given; [ ] = dose if it differs, or a comment. This is a sample that favours compounds with a hit; in the whole collection about 2.5% have one here. Unless noted, the call rests on the fitted dose curve; in most records, active means well fitted curve in the direction sought with a large enough effect; inconclusive means small, poorly fitted or top-dose-only effect, or another doubt; inactive means no such curve, though single readings can be large; an effect the other way counts as inactive or inconclusive.
SMILES,TrxR1 substrate,ClpP mod,miR-21 reporter,Apoferritin bind,rTrxR1 inhibitor,others
CCC(OC(=O)c1ccc(S(C)(=O)=O)c([N+](=O)[O-])c1)C(=O)NC1C2CC3CC(C2)CC1C3 (stereo not drawn),.,.,.,.,.,HepG2 tox=7.6µM*
CC(OC(=O)c1ccc(S(C)(=O)=O)c([N+](=O)[O-])c1)C(=O)NC1C2CC3CC(C2)CC1C3 (stereo not drawn),.,.,.,.,.,HepG2 tox=8.2µM*
CC(=O)OC1C=C[C@@H](OC(C)=O)C1 (stereo partly drawn),.,.,.,-5.5%,.,
CCCN(C(=O)Cn1ncc2c1-c1ccccc1OC2)c1cccc(C)c1,-21.9%,-4.7%,?,42.2%,-31.9%,
Cc1ccc(-c2cc(C(=O)Nc3ccccc3C)c3ccccc3n2)o1,28.5%[57.1 µM],?,-2.8%,-8.7%,?,
NS(=O)(=O)c1ccc(CCNC(=O)C2CCN(S(=O)(=O)c3ccccc3)CC2)cc1,3.4%[57.1 µM],28.2µM*,4.3%,-6.1%,1.5%[57.1 µM],
N=c1c(C(=O)NCc2ccco2)cc2c(=O)n3ccccc3nc2n1CCc1ccccc1,143.8%,28.2µM*,-7.7%,-1.3%,-23.4%,
Cc1cccc2nc(-c3cccc(NC(=O)Cc4ccccc4)c3)cn12,19.2%,28.2µM*,-16.1%,0.4%,3.9%,
CCOc1ccccc1CNS(=O)(=O)c1ccc(-c2coc(C)n2)cc1,3.3%[57.1 µM],1.6%,7.6%,-2.3%,18.4%[57.1 µM],
O=C(COc1ccc(Cl)cc1)NCC(c1ccco1)S(=O)(=O)c1ccc(Cl)cc1 (stereo not drawn),2.8%[57.1 µM],3.1%,11.8%,-0.6%,-2.7%[57.1 µM],
CCCCc1cc(=O)oc2c(CN3CCCC3)c(O)c(Cl)cc12,i,-14.9%,1.0%,560.1%,?,
Cc1ccc(NC(=O)Cn2c(=O)n(Cc3ccc(C(=O)NCc4ccc5c(c4)OCO5)cc3)c(=O)c3ccccc32)cc1,-0.6%,22.4µM*,-4.0%,-3.9%,12.4%,
Cc1ccc(C(=O)c2cn(Cc3cc(C)ccc3C)c3nc(C)ccc3c2=O)cc1,-4.1%,1.2%,13.0%,?,17.6%,
COC(=O)c1[nH]c2cccc(OC)c2c1NC(=O)CN(C)CC1OCCO1,19.7%,31.6µM*,-3.7%,-8.9%,-5.2%,
COCC(C)NC(=O)c1ccccc1OC(C)=O (stereo not drawn),6.0%,25.1µM*,-3.8%,4.3%,-9.9%,
CC(=O)Oc1ccccc1C(=O)NC(C)CCc1ccccc1 (stereo not drawn),-0.5%[57.1 µM],-13.4%,2.4%,7.4%,20.0%[57.1 µM],
CCc1cc(C(=O)c2ccc(C)cc2)c(NC(=O)CCl)s1,-8.1%,0.7%,9.7%,-9.1%,31.6µM*,
CCOc1ccc(C(=O)CC(C(=O)O)N2CCN(Cc3ccccc3)CC2)cc1 (stereo not drawn),-9.1%,-2.3%,.,.,15.8µM*,
CCOC(=O)C1CCN(C(=O)Nc2ccc3oc(C)nc3c2)CC1,8.6%,0.8%,-10.3%,-13.8%,-2.4%,
Cc1cc(Br)ccc1NC(=O)C1(S(=O)(=O)c2ccc(Cl)cc2)CC1,-3.0%,-0.2%,-8.6%,-8.5%,16.4%,
COc1ccc(S(=O)(=O)N2CN(Cc3ccco3)c3nc4ccccc4nc32)cc1,21.7%,?,-3.2%,-11.2%,35.5µM*,
CC(C)CCC(C(=O)O)C(C)CC(=O)NC1CCCCC1 (stereo not drawn),6.7%[57.1 µM],0.1%,3.3%,-1.0%,20.7%[57.1 µM],
Cc1ccc(NC(=O)c2nnn(CC(=O)Nc3ccc(C)c(Cl)c3)c2N)c(C)c1,0.9%,?,-19.2%,?,26.0%,
